# The source made the active and inactive calls.
# Assays:
# [1] = binders of probe aFSTL3 on microarray, primary screen, stem cell growth factor project, biochemical, small-molecule microarray, fluorescence 635/667 (AID 1064); settings: higher = more signal;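 further: measures binding of the biotinylated anti-FSTL3 antibody to printed compounds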
# [2] = binders from COS7 lysate, DM2A8 probe, primary screen, torsin A project, cell lysate, small-molecule microarray, fluorescence 635/667 (AID 1065); settings: higher = more signal, COS7 lysate expressing mutant human TOR1A
# [3] = binders of probe aFGF2 on microarray, primary screen, stem cell growth factor project, biochemical, small-molecule microarray, fluorescence 635/667 (AID 1067); settings: higher = more signal;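 further: measures binding of biotinylated aFGF2 protein to printed compounds on slides; z-score merges feature fluorescence and signal-to-noise across triplicate slides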
# [4] = binders of probe aFGF10 on microarray, primary screen, stem cell growth factor project, biochemical, small-molecule microarray, fluorescence 635/667 (AID 1071); settings: higher = more signal;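 further: score merges 667 nm spot intensity and signal to noise from triplicate slides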
# [5] = target: Neurogenic locus notch homolog protein 2 (Homo sapiens) (UniProt Q04721); test: Notch2 binders on small-molecule microarrays, primary screen, biochemical, small-molecule microarray, 635 nm fluorescence, stem cell growth factors (AID 1073); settings: Notch2 binding, higher = more signal
# Chain of Neurogenic locus notch homolog protein 2 (Homo sapiens) (Q04721 whole entry, looked up, canonical isoform): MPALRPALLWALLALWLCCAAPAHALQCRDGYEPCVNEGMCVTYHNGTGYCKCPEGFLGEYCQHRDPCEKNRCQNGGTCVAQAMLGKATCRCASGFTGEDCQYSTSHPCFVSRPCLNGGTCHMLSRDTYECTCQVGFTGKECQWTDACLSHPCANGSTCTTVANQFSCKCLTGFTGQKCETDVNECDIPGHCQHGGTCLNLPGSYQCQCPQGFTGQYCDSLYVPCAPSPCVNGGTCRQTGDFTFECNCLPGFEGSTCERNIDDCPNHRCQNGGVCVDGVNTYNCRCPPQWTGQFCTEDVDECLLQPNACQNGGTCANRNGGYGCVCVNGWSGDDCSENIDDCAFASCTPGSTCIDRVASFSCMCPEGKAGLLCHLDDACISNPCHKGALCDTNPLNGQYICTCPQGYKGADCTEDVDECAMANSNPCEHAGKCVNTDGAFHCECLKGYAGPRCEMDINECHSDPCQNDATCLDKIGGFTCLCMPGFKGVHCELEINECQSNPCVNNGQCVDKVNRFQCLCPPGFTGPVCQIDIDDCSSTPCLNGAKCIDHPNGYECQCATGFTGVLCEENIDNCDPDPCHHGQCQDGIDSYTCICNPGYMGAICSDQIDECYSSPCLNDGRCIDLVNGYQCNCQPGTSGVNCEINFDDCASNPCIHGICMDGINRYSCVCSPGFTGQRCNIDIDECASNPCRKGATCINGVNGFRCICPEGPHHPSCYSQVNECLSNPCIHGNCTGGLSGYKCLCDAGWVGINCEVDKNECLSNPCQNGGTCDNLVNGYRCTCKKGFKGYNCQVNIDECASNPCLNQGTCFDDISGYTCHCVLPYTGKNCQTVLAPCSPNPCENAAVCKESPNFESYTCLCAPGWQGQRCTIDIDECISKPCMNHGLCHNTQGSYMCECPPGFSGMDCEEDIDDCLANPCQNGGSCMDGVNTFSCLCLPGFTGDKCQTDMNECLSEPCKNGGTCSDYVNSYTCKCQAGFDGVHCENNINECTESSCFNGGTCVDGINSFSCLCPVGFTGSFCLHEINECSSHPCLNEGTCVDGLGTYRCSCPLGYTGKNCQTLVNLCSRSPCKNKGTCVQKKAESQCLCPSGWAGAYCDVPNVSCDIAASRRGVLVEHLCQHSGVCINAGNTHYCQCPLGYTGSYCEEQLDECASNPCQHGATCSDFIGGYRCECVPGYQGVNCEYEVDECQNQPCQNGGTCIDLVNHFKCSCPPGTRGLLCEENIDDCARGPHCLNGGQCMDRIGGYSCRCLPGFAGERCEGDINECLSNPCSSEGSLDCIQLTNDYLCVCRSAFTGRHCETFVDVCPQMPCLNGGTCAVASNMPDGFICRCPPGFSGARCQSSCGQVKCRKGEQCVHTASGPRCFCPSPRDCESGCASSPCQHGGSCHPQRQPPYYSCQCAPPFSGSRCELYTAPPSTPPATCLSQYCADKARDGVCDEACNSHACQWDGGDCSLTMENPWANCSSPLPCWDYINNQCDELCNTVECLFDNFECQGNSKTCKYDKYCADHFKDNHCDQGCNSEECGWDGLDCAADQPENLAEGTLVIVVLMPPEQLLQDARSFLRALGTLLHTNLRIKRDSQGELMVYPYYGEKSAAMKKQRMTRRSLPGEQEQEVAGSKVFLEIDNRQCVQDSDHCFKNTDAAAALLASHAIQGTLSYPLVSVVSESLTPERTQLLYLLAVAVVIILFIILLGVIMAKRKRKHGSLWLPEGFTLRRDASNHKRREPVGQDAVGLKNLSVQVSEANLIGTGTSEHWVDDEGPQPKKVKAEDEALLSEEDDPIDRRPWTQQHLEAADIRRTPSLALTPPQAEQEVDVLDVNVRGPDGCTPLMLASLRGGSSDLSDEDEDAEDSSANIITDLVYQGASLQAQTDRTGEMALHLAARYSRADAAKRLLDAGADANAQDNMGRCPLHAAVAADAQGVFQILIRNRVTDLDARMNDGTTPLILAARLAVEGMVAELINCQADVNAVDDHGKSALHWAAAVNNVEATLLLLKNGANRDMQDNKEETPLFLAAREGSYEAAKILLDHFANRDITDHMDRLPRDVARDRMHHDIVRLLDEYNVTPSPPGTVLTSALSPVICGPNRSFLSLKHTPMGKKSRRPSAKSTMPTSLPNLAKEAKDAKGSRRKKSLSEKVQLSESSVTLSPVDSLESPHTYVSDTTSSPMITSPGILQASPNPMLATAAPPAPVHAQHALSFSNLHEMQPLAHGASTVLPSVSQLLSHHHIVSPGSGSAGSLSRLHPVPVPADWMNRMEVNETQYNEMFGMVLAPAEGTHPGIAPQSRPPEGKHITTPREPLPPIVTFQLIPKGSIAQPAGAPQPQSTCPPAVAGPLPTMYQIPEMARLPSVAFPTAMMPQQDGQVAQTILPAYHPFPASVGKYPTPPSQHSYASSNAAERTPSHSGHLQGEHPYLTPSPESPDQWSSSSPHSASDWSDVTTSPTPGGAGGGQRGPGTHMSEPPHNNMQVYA
# [6] = target: Pro-neuregulin-1, membrane-bound isoform (Homo sapiens) (UniProt Q02297); test: NRG1 binders on small-molecule microarrays, primary screen, psychiatric disease protein project, biochemical, small-molecule microarray, fluorescence 635/667 (AID 1075); settings: NRG1 binding, 635 nm fluorescence, higher = more signal;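 further: score combines 667 nm spot fluorescence with signal to noise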
# Chain of Pro-neuregulin-1, membrane-bound isoform (Homo sapiens) (Q02297 whole entry, looked up, the tested form may be a part, canonical isoform): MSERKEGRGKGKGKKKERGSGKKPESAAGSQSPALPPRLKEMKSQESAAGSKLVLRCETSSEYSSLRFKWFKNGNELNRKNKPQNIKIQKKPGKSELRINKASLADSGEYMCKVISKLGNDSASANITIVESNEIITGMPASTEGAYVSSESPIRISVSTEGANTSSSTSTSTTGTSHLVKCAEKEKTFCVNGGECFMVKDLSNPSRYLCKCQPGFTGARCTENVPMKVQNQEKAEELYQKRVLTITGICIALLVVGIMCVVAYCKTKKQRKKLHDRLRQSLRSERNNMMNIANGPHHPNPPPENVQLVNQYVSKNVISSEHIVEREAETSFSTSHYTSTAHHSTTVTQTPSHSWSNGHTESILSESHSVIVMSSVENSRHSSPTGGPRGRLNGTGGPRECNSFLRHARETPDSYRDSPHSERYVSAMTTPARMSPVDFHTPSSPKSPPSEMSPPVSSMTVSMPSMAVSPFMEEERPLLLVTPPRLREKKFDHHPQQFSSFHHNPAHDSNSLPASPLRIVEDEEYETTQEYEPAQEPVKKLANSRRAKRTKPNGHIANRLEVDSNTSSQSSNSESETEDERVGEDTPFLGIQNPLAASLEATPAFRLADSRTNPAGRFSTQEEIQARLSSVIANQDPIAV
# [7] = system: Neuregulin-1 EGF-like domain; test: binders of neuregulin-1 EGF-like domain, primary screen, biochemical, small-molecule microarray, 635 nm fluorescence (AID 1081); settings: small-molecule microarray binding, higher = more signal;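 further: binding of the protein to compounds printed on small-molecule microarray slides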
# [8] = FRG1 promoter luciferase signal modulators, primary screen, FRG1 inhibition for FSHD, cell-based, C2C12 myotubes, firefly/Renilla luciferase, luminescence (AID 1084); settings: higher = more signal, called active from +8 up or from −8 down
# [9] = binders of probe aFST on microarray, primary screen, stem cell growth factor project, biochemical, small-molecule microarray, fluorescence 635/667 (AID 1086); settings: higher = more signal;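 further: score merges 667 nm fluorescence with signal-to-noise of each printed compound spot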
# [10] = binders of probe aHhip on microarray, primary screen, stem cell growth factor project, biochemical, small-molecule microarray, fluorescence 635/667 (AID 1087); settings: higher = more signal;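 further: score merges spot fluorescence at 667nm with spot signal to noise ratio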
# [11] = system: PRMT1 (protein arginine N-methyltransferase 1); test: PRMT1 binders on small-molecule microarrays, primary screen, biochemical, small-molecule microarray, 635 nm fluorescence (AID 1088); settings: small-molecule microarray binding, higher = more signal;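 further: binding of Prmt1 protein to compounds spotted on small-molecule microarray slides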
# [12] = yeast growth modulation, basal conditions, primary screen, YJM789 clinical isolate, OD600, 24 h (AID 1089);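 further: growth of clinical yeast isolate S. cerevisiae YJM 789 seeded 1000 cells per well; test concentration not given here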; settings: S. cerevisiae YJM789 growth, higher = more signal, called active from +8 up or from −8 down
# [13] = fission yeast growth modulation, primary screen, strain 972, OD600, 24 h, no modulator (AID 1090);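 further: basal condition with compound alone and no growth modifier present; test concentration not given here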; settings: S. pombe 972 growth, higher = more signal, called active from +8 up or from −8 down
# [14] = S. cerevisiae growth modulation with rapamycin, primary screen, strain BY4716, OD600, 96 h (AID 1091); settings: higher = more signal, called active from +8 up or from −8 down; further: test concentration not given here
# [15] = target: Torsin-1A-interacting protein 2 (Homo sapiens) (UniProt Q8NFQ8); test: LULL1 binders on small-molecule microarray, primary screen, cell lysate, human LULL1 lysate, 635/667 nm fluorescence (AID 1092); settings: hLULL1 lysate binding, 635 nm fluorescence, higher = more signal;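 further: probe is lysate of COS7 cells overexpressing human LULL1; score merges per-feature 667 nm fluorescence with signal-to-noise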
# Chain of Torsin-1A-interacting protein 2 (Homo sapiens) (Q8NFQ8 whole entry, looked up): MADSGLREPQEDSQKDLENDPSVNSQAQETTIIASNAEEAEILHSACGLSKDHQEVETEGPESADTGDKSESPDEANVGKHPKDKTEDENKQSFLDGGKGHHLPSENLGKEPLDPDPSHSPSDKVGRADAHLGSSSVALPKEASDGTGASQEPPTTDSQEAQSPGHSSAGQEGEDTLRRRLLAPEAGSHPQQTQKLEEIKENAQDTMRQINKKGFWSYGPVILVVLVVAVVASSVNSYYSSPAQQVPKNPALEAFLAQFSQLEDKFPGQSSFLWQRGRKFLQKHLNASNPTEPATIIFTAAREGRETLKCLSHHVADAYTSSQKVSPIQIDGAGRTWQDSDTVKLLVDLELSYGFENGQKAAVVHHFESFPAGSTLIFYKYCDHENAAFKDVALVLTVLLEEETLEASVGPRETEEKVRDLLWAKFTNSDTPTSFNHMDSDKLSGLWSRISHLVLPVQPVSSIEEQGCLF
# [16] = E. coli growth modulation, two-sided OD650, primary screen, E. coli filamentation project, strain DRC41, 24 h (AID 1093); settings: OD650, 24 h, higher = more signal, called active from +8 up or from −8 down;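 further: MC1000 strain lacking acrAB efflux and sulA so SOS filamentation is blocked; test concentration not given here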
# [17] = small-molecule microarray binders of probe aLefty2, primary screen, biochemical, biotinylated probe, 635/667 nm fluorescence (AID 1094); settings: higher = more signal;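 further: score merges spot fluorescence near 667 nm with spot signal-to-noise ratio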
# [18] = system: Noggin (protein binding on small-molecule microarray); test: Noggin binders on small-molecule microarray, primary screen, biochemical, 635/667 nm fluorescence (AID 1095); settings: 635 nm fluorescence, higher = more signal;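 further: score merges 667 nm feature fluorescence with signal to noise over triplicate slides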
# [19] = target: Neurogenic locus notch homolog protein 3 (Homo sapiens) (UniProt Q9UM47); test: NOTCH3 binders on small-molecule microarray, primary screen, biochemical, 635/667 nm fluorescence (AID 1096); settings: NOTCH3 binding, 635 nm fluorescence, higher = more signal
# [20] = small-molecule microarray binders of probe aEGFR, primary screen, biochemical, biotinylated probe, 635/667 nm fluorescence (AID 1097); settings: higher = more signal;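 further: probe is a biotinylated anti-EGFR antibody binding compounds printed on slides; score combines fluorescence near 667 nm and signal to noise of each spot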
Structure (SMILES),composite z-score [1],composite z-score [2],composite z-score [3],composite z-score [4],composite z-score [5],composite z-score [6],composite z-score [7],z-score [8],composite z-score [9],composite z-score [10],composite z-score [11],z-score [12],z-score [13],z-score [14],composite z-score [15],z-score [16],composite z-score [17],composite z-score [18],composite z-score [19],composite z-score [20]
O=C1C[C@@](C(=O)NCCN2CCOCC2)(c2ccc([N+](=O)[O-])cc2)[C@@H](c2ccc(CO)cc2)N1C1CCCCC1,0.224,0.657,0.11,0.26,0.576,0.548,1.25,0.292 (inactive),0.133,0.0053,1.55,0.406 (inactive),-0.824 (inactive),-0.468 (inactive),3.07,1.48 (inactive),0.138,0.515,1.12,0.23
C=CCc1cccc([C@@H]2[C@@H](C)CC[C@H]3C(=O)N4[C@H](c5cccc(CC=C)c5)[C@@H](C)CC[C@H]4C(=O)N23)c1,0.0575,0.537,-0.0677,0.873,1.07,1.12,0.536,0.313 (inactive),0.56,0.154,0.592,-0.988 (inactive),0.0313 (inactive),6.6 (inactive),0.785,0.533 (inactive),0.0163,0.432,0.671,-0.124
O=C(CS)NCCCCCCNC(=O)[C@@H]1C[C@@H]2C(=O)N[C@@H](Cc3ccccc3)C(=O)N2[C@@H]1c1ccc(O)cc1,0.0737,1.09,-0.083,0.922,0.412,1.23,1.41,1.21 (inactive),0.245,0.0373,1.53,0.205 (inactive),1.52 (inactive),1.99 (inactive),2.97,0.988 (inactive),-0.0741,0.652,1.16,-0.0271
C[C@@H]1CC[C@H]2C(=O)N3CCC[C@H]3C(=O)N2[C@H]1c1ccc(Br)cc1,-0.162,0.0769,-0.11,-0.121,-0.829,-0.267,0.0421,-0.228 (inactive),-0.0423,0.0274,-0.455,0.233 (inactive),-0.228 (inactive),-0.0146 (inactive),0.178,0.784 (inactive),-0.207,0.49,-0.383,-0.166
CO[C@H]1O[C@H](CO)[C@@H](OC(=O)Nc2ccc(Oc3ccccc3)cc2)[C@H](OC(=O)Nc2ccccc2-c2ccccc2)[C@H]1OC(=O)Nc1ccccc1-c1ccccc1,-0.448,0.44,0.104,1.04,1.51,1.52,1.35,-0.441 (inactive),0.33,-0.0672,1.54,3.07 (inactive),1.84 (inactive),0.792 (inactive),3.28,2.45 (inactive),0.218,1.23,1.06,0.242
[N-]=[N+]=NCc1ccccc1C[C@@]1(C(=O)O)N=C(c2ccc(OCCCO)cc2)O[C@@H]1c1ccccc1N=[N+]=[N-],0.168,-0.259,-0.0242,0.377,1.55,1.66,1.22,-1.6 (inactive),0.521,-0.0994,1.51,-0.41 (inactive),-1.02 (inactive),-0.85 (inactive),3.16,0.602 (inactive),0.0189,0.0183,1.03,0.0316
O=C1C2C=CC(C(O)Cc3ccccc3)N(Nc3ccc([N+](=O)[O-])cc3)C2C(=O)N1c1ccccc1 (stereo not given),0.159,-0.0657,-0.06,0.699,1.15,1.83,1.33,1.19 (inactive),0.638,0.413,0.623,-0.442 (inactive),0.38 (inactive),1.18 (inactive),2.92,-0.209 (inactive),0.232,0.278,0.864,0.268
CCC(=O)[C@]12O[C@@]3([C@@H]4C(=O)OCC[C@@H]41)N(CC)C(C)=C(C(=O)OC)[C@@H](c1ccccc1)N3C2=O,0.162,-0.337,-0.116,0.0911,-0.925,0.0983,0.966,-0.13 (inactive),-0.255,0.176,-0.486,-1.62 (inactive),-1.89 (inactive),-0.153 (inactive),0.155,0.421 (inactive),-0.0928,0.152,-0.37,-0.0818
C[C@H]1NC(=O)[C@@H](C)NC(=O)[C@@]23C(=O)N[C@@H](Cc4ccccc4)C2[C@H](C)[C@@]2(C)O[C@H]2C3/C=C/C/C=C\CNC1=O (stereo not given in full),-0.372,-0.0794,-0.083,-0.167,-0.269,0.631,0.812,0.0028 (inactive),-0.41,-0.34,-0.0842,1 (inactive),-0.696 (inactive),0.581 (inactive),-0.968,2.41 (inactive),-0.142,-0.142,-0.129,-0.131
CO[C@H]1COC(=O)[C@H](C)NC(=O)CC=C[C@@H](C)[C@H](NS(=O)(=O)c2ccc(C)cc2)COC(=O)CC=C[C@@H]1C,-0.734,1.84,-0.172,0.0871,-0.543,-0.455,-0.775,-1.27 (inactive),0.0005,-0.199,0.0763,-0.733 (inactive),-0.635 (inactive),-1.1 (inactive),-0.876,0.119 (inactive),-0.186,0.678,-0.734,-0.119
